Experimental findings from PMC10726135, “HNF4α isoforms regulate the circadian balance between carbohydrate and lipid metabolism in the liver” are described below.

Over roughly 18,000 sequences, “log2 normalized intensity” has its median near 0.36; the highest 2% begin near 7.3. The full list was thinned out, with the highest values kept by preference.

The target in this assay is T1, HNF4alpha8 (COS-7 nuclear extract) (Homo sapiens, UniProt P41235-5 1-452).
T1 sequence: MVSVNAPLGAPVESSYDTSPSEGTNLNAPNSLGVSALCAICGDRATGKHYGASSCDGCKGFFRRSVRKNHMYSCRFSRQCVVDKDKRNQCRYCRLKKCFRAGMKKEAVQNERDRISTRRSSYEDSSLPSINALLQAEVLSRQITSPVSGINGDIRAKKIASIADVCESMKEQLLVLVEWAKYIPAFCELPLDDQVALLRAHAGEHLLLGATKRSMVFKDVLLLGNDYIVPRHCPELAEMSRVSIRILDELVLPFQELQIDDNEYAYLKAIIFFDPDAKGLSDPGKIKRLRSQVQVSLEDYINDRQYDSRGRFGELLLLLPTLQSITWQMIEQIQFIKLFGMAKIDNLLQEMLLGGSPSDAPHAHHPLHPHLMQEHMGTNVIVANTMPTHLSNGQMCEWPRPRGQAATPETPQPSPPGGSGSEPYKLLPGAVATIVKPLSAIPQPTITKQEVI
Nature of the assay: protein-binding microarray; COS-7 nuclear extract on double-stranded Agilent 4x180k PBM; binding buffer, salt, pH and temperature not given in the material; high values mean tight binding. The note with it: chain copies: 2; label: 3' end of strand 1 on the slide; dsDNA, one strand shown. Put shortly:
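A custom Agilent SurePrint G3 4x180k array, spotted in quadruplicate with ~44,000 test sequences as ~60-nt oligonucleotides made double-stranded, was incubated with nuclear extracts. The extracts came from COS-7 cells transiently transfected by CaPO4 with a human HNF4α isoform expression vector. Bound HNF4α was imaged on an Agilent G2565CA scanner at 2-µm resolution, and the binding signal was taken as Agilent software's background-corrected, normalized gProcessedSignal.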
Regarding “CTCCCCTCCTCCAGATGGGCTCATGTAACAGCCTAGGGAGATTAGAGTATCGGTCGA”, the binding signal is 2.65 log2 normalized intensity.
The figure for “AGAGTTAGGGCCTTGCTATGGAGTGGACTTGCCTAGGGAGATTAGAGTATCGGTCGA” is 3.91 log2 normalized intensity; for “CCTCGAGGCAACCTTTGACCTGGTACTATGGCCTAGGGAGATTAGAGTATCGGTCGA” it is 6.8 log2 normalized intensity.
In the case of “TGTTTATCAGAGCAAAGTTCAATTTCCAACGCCTAGGGAGATTAGAGTATCGGTCGA”, the binding signal was 4.31 log2 normalized intensity.
With “ACCTTTGACCCTTCTCTGGGAGAAAGGGAGGCCTAGGGAGATTAGAGTATCGGTCGA”, the binding signal turned out to be 3.86 log2 normalized intensity.
The figure for “TGTGATGTGAAGAGTGTGGACTTTCACCTCGCCTAGGGAGATTAGAGTATCGGTCGA” is 8.92 log2 normalized intensity; for “CCCCCTGTGATTACTTCCACTCTTGCAGATGCCTAGGGAGATTAGAGTATCGGTCGA” it is 0.911 log2 normalized intensity.
The figure for “CCCCCAAGGCATGGGACCTTTGCCCTTCTTGCCTAGGGAGATTAGAGTATCGGTCGA” is 6.71 log2 normalized intensity; for “GGAATGACCTTTGATATTTGTGCCTAGTGGGCCTAGGGAGATTAGAGTATCGGTCGA” it is 5.39 log2 normalized intensity.
The figure for “CTTTCTTTGTCTGTGTAGACTCATCTGGTGGCCTAGGGAGATTAGAGTATCGGTCGA” is 1.89 log2 normalized intensity; for “TTCCACTGACTTGCAACCTTTGCCCTGTTGGCCTAGGGAGATTAGAGTATCGGTCGA” it is 7.2 log2 normalized intensity; for “CAGGAGTCGGGAGGTAGGGGTGGCGGGTTGGCCTAGGGAGATTAGAGTATCGGTCGA” it is 0.403 log2 normalized intensity.
For “CCCCTCCCCCAAGGCATGGGACCTTTGCCCGCCTAGGGAGATTAGAGTATCGGTCGA”, the binding signal came out at 7.34 log2 normalized intensity.
On to “CCTTTGGACTGTGACCCCACCTCTCAGACAGCCTAGGGAGATTAGAGTATCGGTCGA”, for which the binding signal worked out at 5.4 log2 normalized intensity.
As for “TCTTGGAATGTTGAACCTTTCTTTGTCTTTGCCTAGGGAGATTAGAGTATCGGTCGA”, the figure is 2.31 log2 normalized intensity.
The figure for “GGTCAAAGGTCAGTTTCTTTAAGACAAGTGGCCTAGGGAGATTAGAGTATCGGTCGA” is 5.86 log2 normalized intensity; for “CCCTGCCTGACCTGCCCTTTGTCCCTCCTGGCCTAGGGAGATTAGAGTATCGGTCGA” it is 5.06 log2 normalized intensity; for “GTCATAATTTGATCCAGTGTGCAAATGTGTGCCTAGGGAGATTAGAGTATCGGTCGA” it is 2.05 log2 normalized intensity.
As for “GGACTAAGAATTGCTCAACCTGGACCTCATGCCTAGGGAGATTAGAGTATCGGTCGA”, the figure is 1.89 log2 normalized intensity; as for “ATTGTGATTCCTGTGATACCTTCTTTGCCTGCCTAGGGAGATTAGAGTATCGGTCGA”, 0.781 log2 normalized intensity.
With “CCCCCAGTGGAATGTGCCCTTTGACCTCTCGCCTAGGGAGATTAGAGTATCGGTCGA”, the binding signal turned out to be 10.3 log2 normalized intensity.
As for “CTTTGCCCCCAGCCTCTCACAGTAGCCCAGGCCTAGGGAGATTAGAGTATCGGTCGA”, the figure is 4.72 log2 normalized intensity.
For the sequence “TCTTCAGGCTGGGGCCCCATCGACCTTTGCGCCTAGGGAGATTAGAGTATCGGTCGA”, the binding signal turned out to be 7.4 log2 normalized intensity.
The figure for “GCAGTGAGGGTGGGTTCAAAGGTCAGAAAAGCCTAGGGAGATTAGAGTATCGGTCGA” is 8.97 log2 normalized intensity.
As for “TCCTGGAACTCTGACCTTTGCCCCCAGCCTGCCTAGGGAGATTAGAGTATCGGTCGA”, the figure is 10.1 log2 normalized intensity; as for “CCCATCCCAGAGGTCAAACTATCTGAGGTGGCCTAGGGAGATTAGAGTATCGGTCGA”, 1.93 log2 normalized intensity; as for “CCTGGTGACCTTTGTTTGGTCAAATACCTAGCCTAGGGAGATTAGAGTATCGGTCGA”, 3.66 log2 normalized intensity.
The figure for “TTCCCTAAGATTCTGGTCAAAGGTCAATGAGCCTAGGGAGATTAGAGTATCGGTCGA” is 8.22 log2 normalized intensity; for “GACCTGTCTTCCTGGTGACCTTTGTTTGGTGCCTAGGGAGATTAGAGTATCGGTCGA” it is 5.66 log2 normalized intensity.
For the sequence “GCTTGAGCGAGACAGCGGGTGTTTCTGGGAGCCTAGGGAGATTAGAGTATCGGTCGA”, the binding signal turned out to be 0.72 log2 normalized intensity.
As for “CAGCTTTGAAGTGCTTCCTGTGTATTTCTTGCCTAGGGAGATTAGAGTATCGGTCGA”, the figure is 1.27 log2 normalized intensity; as for “GGATCGGAACCCCACCCCCACGCCCCCCAGGCCTAGGGAGATTAGAGTATCGGTCGA”, 7.03 log2 normalized intensity.
The figure for “GTCTTACTGATGGGCAAAGTTTTCAAGAATGCCTAGGGAGATTAGAGTATCGGTCGA” is 1.24 log2 normalized intensity; for “TCTAAGACATAACACAGGTGACCTTTGCTCGCCTAGGGAGATTAGAGTATCGGTCGA” it is 8.96 log2 normalized intensity.
As for “GTGGGAGAGCAAGGGTCAAGGGTCATTTGTGCCTAGGGAGATTAGAGTATCGGTCGA”, the figure is 7.65 log2 normalized intensity; as for “CTTTGATAGCCAAGCCAACCAGGAGAATTTGCCTAGGGAGATTAGAGTATCGGTCGA”, 2.31 log2 normalized intensity; as for “GGTACTGGAAACTGGGCAAGGTCCATTACGGCCTAGGGAGATTAGAGTATCGGTCGA”, 3.56 log2 normalized intensity.
Regarding “GTTGACCTTTAGTCTCTAGCCCCGCCCAGAGCCTAGGGAGATTAGAGTATCGGTCGA”, the binding signal was 5.33 log2 normalized intensity.
The figure for “TTTGGAATTCCCTGCAAGGACAAAGGTCATGCCTAGGGAGATTAGAGTATCGGTCGA” is 7.71 log2 normalized intensity; for “ACTTTGCCCTTTTTTTCTCTCCCCTTTTAAGCCTAGGGAGATTAGAGTATCGGTCGA” it is 2.63 log2 normalized intensity; for “CATGACCTTTGGACTGTGACCCCACCTCTCGCCTAGGGAGATTAGAGTATCGGTCGA” it is 7.69 log2 normalized intensity.
As for “GGACTTGATCCAGGGCAAAGGTCATAATTTGCCTAGGGAGATTAGAGTATCGGTCGA”, the figure is 7.95 log2 normalized intensity.
As for “TATACCTGTACACTTACAAGTGTACAAAGGGCCTAGGGAGATTAGAGTATCGGTCGA”, the figure is 2.96 log2 normalized intensity; as for “TACGTGACCTACTTAGTCTCCAGCCCCCAGGCCTAGGGAGATTAGAGTATCGGTCGA”, 4.08 log2 normalized intensity.
Consider “CACATACACCTGCGTGTACTAAGGTCTTAAGCCTAGGGAGATTAGAGTATCGGTCGA”, for which the binding signal stood at 1.24 log2 normalized intensity.
As for “TATTCAGTCCCCCATCCCAGAGGTCAAACTGCCTAGGGAGATTAGAGTATCGGTCGA”, the binding signal came out at 5.57 log2 normalized intensity.
As for “GTGTTTAATGTTTTCATTCTGATTTGCACAGCCTAGGGAGATTAGAGTATCGGTCGA”, the figure is 0.934 log2 normalized intensity; as for “CTACTACTTGACCTTTGAAACATATCCAGAGCCTAGGGAGATTAGAGTATCGGTCGA”, 6.31 log2 normalized intensity; as for “GGCAGGGCCAGATAAAGCAGGTTGTACCTTGCCTAGGGAGATTAGAGTATCGGTCGA”, 3.15 log2 normalized intensity.
The figure for “CGACCCCTCGAGGCAACCTTTGACCTGGTAGCCTAGGGAGATTAGAGTATCGGTCGA” is 8.16 log2 normalized intensity.
Consider “CCAGCTAGAAGCAGTGGGACAAAGGTCACAGCCTAGGGAGATTAGAGTATCGGTCGA”, for which the binding signal came out at 6.82 log2 normalized intensity.
As for “TTTGGACTTTGGACTTGGGACTTTCGAGTTGCCTAGGGAGATTAGAGTATCGGTCGA”, the figure is 8.22 log2 normalized intensity.
The figure for “TTTTTTTTTTGAGATGGAATCTTGCCCTGTGCCTAGGGAGATTAGAGTATCGGTCGA” is 3.54 log2 normalized intensity; for “AATTCCTTTCAAACTGTATTGCTCAATGTCGCCTAGGGAGATTAGAGTATCGGTCGA” it is 0.181 log2 normalized intensity.
